Results on 8 compounds are retold here after PubChem BioAssay (NCI).

Several values for one entry are separate records, joined by “and”; a condition that tells them apart may be missing. Equal entries are not always repeated. This is part of a sample that, as a whole, favours compounds with a hit. Of some 79,000 tested, about 15% had one in any assay. Some compounds were tested as several samples or in several runs, with calls that do not always agree. Activity calls are given as the source filed them. Cut-off read from the data, not from the text of the source: active = growth inhibition above about 70%; inactive = the rest.

Test [1] can be described thus: NCI Yeast Anticancer Drug Screen. Data for the rad50 strain (AID 155).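 Note: 0% = growth of vehicle-only cultures of the same strain.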 As to conditions: S. cerevisiae rad50 strain growth inhibition, stronger effect = higher value. Summed up:
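Growth of the mutant yeast was measured after compound exposure and referenced to vehicle-treated cultures.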

Test [2] is described as follows: NCI Yeast Anticancer Drug Screen. Data for the mec2-1 strain (AID 157). As to conditions: S. cerevisiae mec2-1 strain, stronger effect = higher value. Summed up: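 Compounds were applied to mec2-1 yeast cells. Their growth was then compared with that of vehicle-treated cultures to give growth inhibition.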
A short description of test [3]: NCI Yeast Anticancer Drug Screen. Data for the sgs1 mgt1 strain (AID 161).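 Note: 0% = growth of cultures given vehicle only.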 As to conditions: S. cerevisiae sgs1 mgt1 strain, stronger effect = higher value. In a few lines: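 Yeast cells carrying a defined DNA-repair defect were exposed to test compounds. Growth inhibition was measured relative to vehicle-treated controls.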
The nature of test [4]: NCI Yeast Anticancer Drug Screen. Data for the cln2 rad14 strain (AID 165).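 Note: 0% = growth equal to vehicle treated cultures.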 As to conditions: S. cerevisiae cln2 rad14 strain, stronger effect = higher value. In a few lines: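 Strain: cln2 rad14 yeast, altered in cell cycle control and DNA damage repair. Read-out: growth inhibition vs vehicle.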
The nature of test [5]: NCI Yeast Anticancer Drug Screen. Data for the bub3 strain (AID 167). As to conditions: S. cerevisiae bub3 mutant strain, stronger effect = higher value. Summed up: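 Whole-cell yeast assay. The mutant strain was incubated with compounds, and growth inhibition was determined by comparison with vehicle-treated cells.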
A short description of test [6]: NCI Yeast Anticancer Drug Screen. Data for the mlh1 rad18 strain (AID 175). As to conditions: S. cerevisiae mlh1 rad18 strain growth inhibition, stronger effect = higher value. In a few lines:
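A repair-deficient yeast strain is exposed to test compound, and growth is scored relative to vehicle-treated controls.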

Setting [7] is: at 5.0 µM (retest, dose inferred, filed as 0.5).
Setting [8] is: at 50.0 µM (retest, dose inferred, filed as 5.0).

`CC(=O)NC1CCC(C2CCCCC2)CC1C1CCCCC1` (stereo not drawn): the growth inhibition in test [1] (setting [7]) is -2% (inactive); in test [1] (setting [8]), 85% (active); in test [1] (at 50.0 µM), 93.6% (active); in test [2] (setting [7]), -1% (inactive); in test [2] (setting [8]), 87% (active); in test [2] (at 50.0 µM) it was 95.7% (active). For the same compound, the growth inhibition in test [3] (setting [7]) is 4% (inactive); in test [3] (setting [8]) it was 93% (active); in test [3] (at 50.0 µM) it was 90.7% (active); in test [4] (setting [7]), 1% (inactive); in test [4] (setting [8]), 82% (active); in test [4] (at 50.0 µM), 89.7% (active). Also, the growth inhibition was 3% (inactive) in test [5] (setting [7]); 86% (active) in test [5] (setting [8]); 95% (active) in test [5] (at 50.0 µM); -1% (inactive) in test [6] (setting [7]); 86% (active) in test [6] (setting [8]); 92% (active) in test [6] (at 50.0 µM).

With `O=[N+]([O-])C(/C=C(\Cl)[N+](=O)[O-])=C(Nc1ccccc1)Nc1ccccc1`, the growth inhibition in test [1] (setting [7]) was -23% (inactive); in test [1] (setting [8]) it was 98% (active); in test [1] (at 50.0 µM), 86.8% (active); in test [2] (setting [7]), -7% (inactive); in test [2] (setting [8]), 99% (active); in test [2] (at 50.0 µM), 88.2% (active). The growth inhibition in test [3] (setting [7]) was -16% (inactive); in test [3] (setting [8]), 98% (active); in test [3] (at 50.0 µM), 86.8% (active); in test [4] (setting [7]) it was 1% (inactive); in test [4] (setting [8]), 98% (active); in test [4] (at 50.0 µM) it was 82.8% (active). In addition, the results for the growth inhibition in test [6] (setting [7]), in test [6] (setting [8]) and in test [6] (at 50.0 µM) were 27% (inactive), 99% (active) and 80.3% (active), respectively.

Regarding `CCCCCCCCCCCCCCCC[N+](C)(C)Cc1cnc[nH]1`, the growth inhibition is 99% (active) in test [1] (setting [7]); 98% (active) in test [1] (setting [8]); 90.3% (active) in test [1] (at 50.0 µM); 99% (active) in test [2] (setting [7]); 99% (active) in test [2] (setting [8]); 91.2% (active) in test [2] (at 50.0 µM). The growth inhibition was 98% (active) in test [3] (setting [7]); 99% (active) in test [3] (setting [8]); 91.8% (active) in test [3] (at 50.0 µM); 99% (active) in test [5] (setting [7]); 99% (active) in test [5] (setting [8]); 91% (active) in test [5] (at 50.0 µM). In addition, the growth inhibition in test [6] (setting [7]) was 98% (active); in test [6] (setting [8]), 98% (active); in test [6] (at 50.0 µM), 89.1% (active).

On to `Cc1noc(-c2ccc([N+](=O)[O-])o2)n1`, for which the growth inhibition in test [1] (setting [7]) is 6% (inactive); in test [1] (setting [8]) it was 85% (active); in test [1] (at 50.0 µM), 93.5% (active); in test [3] (setting [7]) it was 5% (inactive); in test [3] (setting [8]), 87% (active); in test [3] (at 50.0 µM), 74.6% (active). Further, the growth inhibition in test [4] (setting [7]) was -6% (inactive); in test [4] (setting [8]), 57% (inactive); in test [4] (at 50.0 µM), 57.9% (inactive); in test [5] (setting [7]), 2% (inactive); in test [5] (setting [8]), 80% (active); in test [5] (at 50.0 µM) it was 63.9% (inactive). In addition, the figures for the growth inhibition in test [6] (setting [7]), in test [6] (setting [8]) and in test [6] (at 50.0 µM) were 24% (inactive), 94% (active) and 87.8% (active), respectively.

As for `COc1cc(C2C(C#N)=C(C)Nc3nc(N)nc(N)c32)cc(OC)c1OC` (stereo not drawn), the growth inhibition in test [1] (setting [7]) was -6% (inactive); in test [1] (setting [8]), 19% (inactive); in test [1] (at 50.0 µM), 24.6% (inactive); in test [3] (setting [7]), -8% (inactive); in test [3] (setting [8]) it was 10% (inactive); in test [3] (at 50.0 µM), 19.1% (inactive). The growth inhibition is -6% (inactive) in test [4] (setting [7]); 9% (inactive) in test [4] (setting [8]); 81.4% (active) in test [4] (at 50.0 µM); 0% (inactive) in test [5] (setting [7]); 65% (inactive) in test [5] (setting [8]); 1.2% (inactive) in test [5] (at 50.0 µM). The results for the growth inhibition in test [6] (setting [7]), in test [6] (setting [8]) and in test [6] (at 50.0 µM) were -1% (inactive), 21% (inactive) and 8.95% (inactive), respectively.

`Cc1cc(=O)[nH]c2ccc(Cc3ccc(N)cc3)cc12`: the growth inhibition was -3% (inactive) in test [1] (setting [7]); 12% (inactive) in test [1] (setting [8]); 6.25% (inactive) and 15.6% (inactive) in test [1] (at 50.0 µM); 15% (inactive) in test [3] (setting [7]); 27% (inactive) in test [3] (setting [8]); 14.6% (inactive) and 1.2% (inactive) in test [3] (at 50.0 µM). The growth inhibition in test [4] (setting [7]) is 0% (inactive); in test [4] (setting [8]), -2% (inactive); in test [4] (at 50.0 µM), 13.2% (inactive) and 31.4% (inactive); in test [5] (setting [7]), 3% (inactive); in test [5] (setting [8]), 10% (inactive); in test [5] (at 50.0 µM) it was 19.1% (inactive) and -13.5% (inactive). In addition, the growth inhibition was 21% (inactive) in test [6] (setting [7]); 22% (inactive) in test [6] (setting [8]); 11.8% (inactive) and -1% (inactive) in test [6] (at 50.0 µM).

As for `Cc1cc([N+](=O)[O-])c(C)c2c1[nH]c1ccc(O)cc12`, the growth inhibition was 52% (inactive) in test [1] (setting [7]); 93% (active) in test [1] (setting [8]); 87% (active) in test [1] (at 50.0 µM); 46% (inactive) in test [2] (setting [7]); 94% (active) in test [2] (setting [8]); 88.8% (active) in test [2] (at 50.0 µM). In addition, the growth inhibition in test [3] (setting [7]) is 23% (inactive); in test [3] (setting [8]) it was 94% (active); in test [3] (at 50.0 µM), 88.2% (active); in test [4] (setting [7]), 50% (inactive); in test [4] (setting [8]) it was 96% (active); in test [4] (at 50.0 µM), 85.5% (active). In addition, the growth inhibition in test [6] (setting [7]) is 73% (active); in test [6] (setting [8]) it was 95% (active); in test [6] (at 50.0 µM), 82.7% (active).

`CC(=O)OCC1OC(n2c(C)c(C(C)=O)c(-c3ccco3)c(C#N)c2=S)C(OC(C)=O)C(OC(C)=O)C1OC(C)=O` (stereo not drawn): the growth inhibition is -7% (inactive) in test [1] (setting [7]); -3% (inactive) in test [1] (setting [8]); -9.45% (inactive) and 32.2% (inactive) in test [1] (at 50.0 µM); 2% (inactive) in test [2] (setting [7]); 1% (inactive) in test [2] (setting [8]); -26.9% (inactive) and 56.2% (inactive) in test [2] (at 50.0 µM). The growth inhibition in test [3] (setting [7]) is 2% (inactive); in test [3] (setting [8]) it was 13% (inactive); in test [3] (at 50.0 µM), -4.95% (inactive) and 74.4% (active); in test [5] (setting [7]), -4% (inactive); in test [5] (setting [8]), 9% (inactive); in test [5] (at 50.0 µM), -25.4% (inactive) and 42.4% (inactive). The growth inhibition in test [6] (setting [7]) was -29% (inactive); in test [6] (setting [8]), 12% (inactive); in test [6] (at 50.0 µM) it was 3.55% (inactive) and 45% (inactive).
